Giardia killer – Small Molecules that selectively kill Giardia lamblia: qHTS | Giardia lamblia trophozoite viability | activity change, % at 7.66 µM, hits read low | 0.15% of 340,000 active | AID 540267, 2011; in the data active = activity change below about -80%; inconclusive = between about -30% and that limit;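 also: parasites exposed to compound for two days anaerobically before the ATP read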
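Compounds were tested on trophozoites seeded at 100 cells/well and held 48 hrs at 37 deg C anaerobically. An ATP-based luminescent kit measured the remaining live cells.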
IL1B secr inh – qHTS for Inhibitors of Inflammasome Signaling: IL-1-beta AlphaLISA Primary Screen | 4.7% of 360,000 active | THP-1 LPS/ATP IL-1B secretion, AlphaLISA, 16 h; hits give low values | activity change, % at 57.5 µM; in the data active = activity change below about -50%; inconclusive = mostly about -30% to -49%
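Secreted IL-1B measured by AlphaLISA bead assay after 16 h compound exposure of THP-1 cells; compounds (final up to 57.5 uM) added 1 h before LPS (250 ng/mL) and ATP (1.25 mM) stimulation; lower signal means less secretion.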
ELG1 repair inh – qHTS screen for small molecules that inhibit ELG1-dependent DNA repair in human embryonic kidney (HEK293T) cells expressing luciferase-tagged ELG1. HEK293T ELG1-luciferase reporter, luminescence, 16 h; DNA damage induced by 5-fluorouridine. AID 504467, 2011. 2.3% of 330,000 active. Potency, µM (titrated, usually from 46.1 µM), hits mostly inhibitors; also: nearly all actives have a fitted effect of over 55% in size
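HEK293T cells expressing luciferase-tagged ELG1 (2,000/well) received 5-Fluorouridine plus compound or DMSO for 16 hr at 37 °C. Luciferase was read by ONE-Glo luminescence after 30 min at room temperature.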
DT40 TDP1 CPT – qHTS for Inhibitors of human tyrosyl-DNA phosphodiesterase 1 (TDP1): qHTS in cells in presence of CPT | AID 686979, 2013 | chicken DT40 Tdp1-/-;hTDP1 cells + 20 nM CPT, ATP luminescence, 48 h | Potency, µM (doses to about 46.2 µM), usual class: inhibitors | 12% of 420,000 active; also: nearly all actives have a fitted effect of over 55% in size
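Chicken DT40 Tdp1-/- cells stably complemented with human TDP1 were seeded at 400 cells/well in medium containing 20 nM camptothecin, exposed to pin-transferred compounds, and grown at 37 °C for at least 48 hr. Viability was read as ATP luminescence.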
TDP1 inh – qHTS Assay for Inhibitors of Tyrosyl-DNA Phosphodiesterase (TDP1); Tyrosyl-DNA phosphodiesterase 1 (Homo sapiens), Q9NUW8; recombinant TDP1, AlphaScreen DNA substrate cleavage; Potency, µM (highest dose often 130 µM), hits mostly inhibitors; 0.28% of 350,000 active; also: nearly all actives have a fitted effect of over 40% in size
Target sequence (Q9NUW8 whole entry, looked up): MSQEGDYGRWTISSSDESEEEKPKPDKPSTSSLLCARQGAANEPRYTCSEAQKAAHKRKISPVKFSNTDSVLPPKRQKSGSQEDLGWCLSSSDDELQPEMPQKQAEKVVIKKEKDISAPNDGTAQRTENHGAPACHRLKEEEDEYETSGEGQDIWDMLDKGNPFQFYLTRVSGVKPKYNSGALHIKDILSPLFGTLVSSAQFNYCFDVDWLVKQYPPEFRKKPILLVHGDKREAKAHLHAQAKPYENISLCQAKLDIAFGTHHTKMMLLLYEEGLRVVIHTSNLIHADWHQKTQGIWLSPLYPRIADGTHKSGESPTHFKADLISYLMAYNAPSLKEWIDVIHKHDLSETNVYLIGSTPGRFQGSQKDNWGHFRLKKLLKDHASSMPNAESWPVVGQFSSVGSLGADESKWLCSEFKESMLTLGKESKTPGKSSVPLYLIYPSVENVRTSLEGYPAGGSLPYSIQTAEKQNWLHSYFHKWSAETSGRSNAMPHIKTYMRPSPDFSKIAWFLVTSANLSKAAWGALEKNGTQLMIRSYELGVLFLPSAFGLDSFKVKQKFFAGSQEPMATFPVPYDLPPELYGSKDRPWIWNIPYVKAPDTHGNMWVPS
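AlphaScreen read-out: signal falls as enzyme removes the 3' tyrosine-FITC from a 5'-biotinylated DNA oligo (15 nM, 5 min, RT). Enzyme was E. coli-made recombinant Tdp1 at 1 nM, exposed to compound for 15 min beforehand; beads 10 ug/ml, 10 min.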
DT40 TDP1 no CPT – qHTS for Inhibitors of human tyrosyl-DNA phosphodiesterase 1 (TDP1): qHTS in cells in absence of CPT. AID 686978, 2013. DT40 Tdp1-/- hTDP1 cells, no CPT, ATP luminescence, 48 h. 15% of 420,000 active. Potency, µM (doses to about 46.2 µM), usual class: inhibitors; also: nearly all actives have a fitted effect of over 55% in size
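Seeded 400 DT40-hTDP1 cells/well (vehicle DMSO, no 20 nM CPT); pinned compounds; ≥48 hr at 37 °C; CellTiter-Glo luminescence as viability measure.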
Hits are given with their value; . = inactive; ? = inconclusive; / = no result given; ! = a repeat was not active; [ ] = dose if it differs, or a comment. Shown are actives, neighbours in structure and some others; about 19% of the full set was active somewhere. Unless noted, calls follow the shape of the dose curve; as a rule, active = well fitted curve in the direction sought with a large enough effect; inconclusive = small, poorly fitted or top-dose-only effect, or another doubt; inactive = no such curve, though single readings can be large; an effect the other way counts as inactive or inconclusive.

SMILES	Giardia killer	IL1B secr inh	ELG1 repair inh	DT40 TDP1 CPT	TDP1 inh	DT40 TDP1 no CPT
O=C(/C=C/c1ccccc1)Nc1cccc(S(=O)(=O)Nc2ccccc2F)c1	.	-54.0	.	14.6µM	.	14.6µM
CCCn1c(SCC(=O)c2cc(OC)ccc2OC)nnc1C(C)C	.	.	.	15.8µM	.	?
O=C(COC(=O)c1cnc(Cl)c(Cl)c1)Nc1cccc(S(=O)(=O)N2CCOCC2)c1	.	.	.	.	.	.
C#CC[N+](C)(C)CCCCCCCCCC	.	-79.8	?	2.06µM	.	2.31µM
COc1ccc(-c2oc(=O)c3cc(OC)c(OC)cc3c2C#C[C@]2(O)CC[C@H]3[C@@H]4CCc5cc(OC)ccc5[C@H]4CC[C@@]32C)cc1	.	.	.	?	.	16µM
Cc1ccc(NC(=O)Cc2coc3ccc(C(C)C)cc23)cc1Cl	/	/	/	?	.	29µM
COC(=O)/C(Cc1cc(Br)c(OC)c(Br)c1O)=N/O	/	/	/	/	.	/
CCCCC[C@H](C)N1C[C@@H](COCc2ccccc2)Oc2cc(N3CCC[C@H]3COC)ccc2S1(=O)=O	/	.	/	?	/	18.4µM
Cc1ccc(-n2c3c(cc(C(=O)Nc4cccc(Cl)c4)c2=O)C(=O)CC(C)(C)C3)cc1	/	/	/	.	.	.
Nc1c(Cl)ncnc1NCC(O)CO (stereo not given)	.	/	.	.	.	.
Cc1ccc(NC(=O)CSCc2cnn(-c3ccccc3)c2-n2cccc2)c(Cl)c1	/	/	/	?	.	?
CC(C)(C)c1ccc(Cn2nnc3c(=O)[nH]c(C4CCN(C(=O)c5ccco5)CC4)nc32)cc1	.	-67	10µM	.	.	?
Cc1ccccc1CCNC(=O)c1ccc(NC(=O)N2CC(C)Sc3ccccc32)cc1 (stereo not given)	/	/	/	18µM	.	7.3µM
CCS(=O)(=O)c1ccc(C(=O)NC2CC2)c(Cl)c1Cl	.	.	.	.	.	.
Cc1cccc(C)c1OCc1cc(C(=O)N(Cc2nccn2C)C(C)C)no1	.	.	?	15µM	.	10µM
COc1ccc(NC(=O)C(c2ccnc3ccccc23)n2c(=O)c(-c3ccccc3)nc3ccccc32)cc1 (stereo not given)	/	.	/	.	/	.
Cc1nn(C)c2c1c(-c1ccccc1)cc(=O)n2Cc1ccc(F)cc1Cl	/	/	/	.	.	?
C=C1CCN(C(C)C(=O)OCc2cccc(C)c2)S(=O)(=O)c2ccccc21 (stereo not given)	.	/	/	/	.	/
COc1ncccc1C(=O)N1CCCC(C(=O)Nc2cccc(-c3ccc(F)cc3)c2)C1 (stereo not given)	/	.	/	20.6µM	/	11.6µM
CC(C)c1ccc2c(c1)[C@H]1OCC[C@H]1[C@@H](c1cccs1)N2	.	.	?	16µM	.	10µM
CCOC(=O)c1c(NC(=O)c2ccc(OC)cc2)sc2c1CCCCC2	/	/	/	.	.[12.3 µM]	.
CCN(C(=O)c1ccnn1C)c1ccccc1	.	.	.	.	.	.
CCOc1ccccc1CNC(=O)c1nc(-c2ccc(Cl)cc2)n2c1CCCCC2	/	/	/	23µM	.	?
Cc1ccc(N2CC(C(=O)Nc3ccc(N4CCOCC4)cc3)CC2=O)cc1C (stereo not given)	.	.	.	.	.	.
O=C(c1csnn1)N1CCC2(CC1)CN(c1cccc(-c3ccccc3)c1)C2	/	/	/	23µM	/	21µM
SMILES	Giardia killer	IL1B secr inh	ELG1 repair inh	DT40 TDP1 CPT	TDP1 inh	DT40 TDP1 no CPT
O=C(/C=C/c1ccc2c(c1)OCO2)NC1CCCC1	.	.	?	.	/	.
O=C(CCn1cccc(C(F)(F)F)c1=O)Nc1cccc(C(F)(F)F)c1	.	.	.	.	.	.
Cc1[nH]c2c(C)cccc2c1CCNC(=O)c1ccc2c(c1[N+](=O)[O-])C(=O)c1ccccc1C2=O	.	-109	?	16µM	.	8.2µM
Cc1ccc(OCCCCN2CCc3ccccc3C2)cc1	.	?	.	.	.	?
CNC(=O)N(C1=NCC(C)(C)S1)c1ccc(F)c(Cl)c1	.	.	.	?	.	18µM
COc1ccc(/C=C/C(=O)c2cc(C(=O)/C=C/c3ccc(OC)cc3)c(O)cc2O)cc1	/	/	/	?	/	11µM
Cc1ccc(C)c(NC(=O)COC(=O)c2cc(=O)c3ccccc3o2)c1	.	?	.	.	.	.
O=C(CN1C2=NCCCN2c2ccccc21)c1cccs1	.	.	.	.	.	.
Cc1ccc(C(=O)CSc2nnc(-c3ccco3)n2C)cc1	.	.	.	?	.	16µM
O=C(c1ccc(F)cc1)C1CCN(C(=O)NCc2ccccc2)CC1	.	.	?	16µM	.	23µM
COc1ccc(C2c3ccc4ccccc4c3Oc3ncn(CCCO)c(=N)c32)cc1 (stereo not given)	.	-69	?	?	/	?
CCCn1c(C)cc(C(=O)COc2ccc(S(=O)(=O)N(CC)CC)cc2[N+](=O)[O-])c1C	.	.	16µM	21µM	.	23µM
CC1CCCC(C)N1C(=O)c1cc(-c2ccc(Cl)c(Cl)c2)on1 (stereo not given)	.	.	?	18µM	.	?
O=C(Nc1cccc(S(=O)(=O)Nc2ccccc2F)c1)c1ccc2ccccc2n1	.	-50.9	?	?	.	23.1µM
COC(=O)Cc1c(CSc2ccccc2)oc2ccc(O)c(CN(C)C)c12	.	.	.	.	/	?
COCc1cc(=O)[nH]c(Nc2nc(C)c3cc(OC)ccc3n2)n1	/	/	.	/	.	/
CC(=O)N1CCc2c(sc3c2c(=O)n(-c2cccc(Cl)c2)c(=O)n3Cc2ccc(F)cc2Cl)C1	/	/	/	?	.	?
O=C(c1ccc2c(c1)N(Cc1ccccc1)C(=O)c1ccccc1S2(=O)=O)N1CCCCCC1	/	/	/	?	.	?
CCn1c(SCC(=O)c2[nH]c(C)c(C(C)=O)c2C)nnc1-c1cccs1	.	.	?	?	.	18.4µM
